Screening results deposited in PubChem by National Center for Advancing Translational Sciences (NCATS).
Shown are actives, neighbours in structure and some others; about 10% of the full set was active somewhere.
HEK293 tox: kills HEK 293 cells | Potency, µM (top dose mostly 115 µM), for the others: top-dose activity change, negative = cytotoxicity, most hits filed as inhibitors | HEK 293 viability, ATP luminescence (CellTiter-Glo), 48-72 h | AID 1345083 | 94,000 compounds, 6.6% hits; also: % is scaled to controls: 0 for no effect and ±100 for the full control effect; nearly all actives have a fitted effect of over 60% in size
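qHTS cytotoxicity; HEK 293, 250 cells/well; compound pinned; 48 or 72 hr, 37 degree Celsius, 5% CO2, 95% humidity; CellTiter-Glo, 10 min RT; luminescence (ATP).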
NPR1 antag: antagonists of human natriuretic peptide receptor Npr1; P16066; HEK293 hNpr1 GloSensor cGMP, ANP-stimulated luminescence; Potency, µM (titrated, usually from 46.3 µM), without a hit: at the highest dose activity change, negative = inhibition, most hits filed as inhibitors; 76,000 compounds, 1.6% hits; AID 1347048; calls by dose curve; also: % is scaled to controls: 0 for no effect and ±100 for the full control effect; nearly all actives have a fitted effect of over 60% in size
Target sequence (P16066 whole entry, looked up): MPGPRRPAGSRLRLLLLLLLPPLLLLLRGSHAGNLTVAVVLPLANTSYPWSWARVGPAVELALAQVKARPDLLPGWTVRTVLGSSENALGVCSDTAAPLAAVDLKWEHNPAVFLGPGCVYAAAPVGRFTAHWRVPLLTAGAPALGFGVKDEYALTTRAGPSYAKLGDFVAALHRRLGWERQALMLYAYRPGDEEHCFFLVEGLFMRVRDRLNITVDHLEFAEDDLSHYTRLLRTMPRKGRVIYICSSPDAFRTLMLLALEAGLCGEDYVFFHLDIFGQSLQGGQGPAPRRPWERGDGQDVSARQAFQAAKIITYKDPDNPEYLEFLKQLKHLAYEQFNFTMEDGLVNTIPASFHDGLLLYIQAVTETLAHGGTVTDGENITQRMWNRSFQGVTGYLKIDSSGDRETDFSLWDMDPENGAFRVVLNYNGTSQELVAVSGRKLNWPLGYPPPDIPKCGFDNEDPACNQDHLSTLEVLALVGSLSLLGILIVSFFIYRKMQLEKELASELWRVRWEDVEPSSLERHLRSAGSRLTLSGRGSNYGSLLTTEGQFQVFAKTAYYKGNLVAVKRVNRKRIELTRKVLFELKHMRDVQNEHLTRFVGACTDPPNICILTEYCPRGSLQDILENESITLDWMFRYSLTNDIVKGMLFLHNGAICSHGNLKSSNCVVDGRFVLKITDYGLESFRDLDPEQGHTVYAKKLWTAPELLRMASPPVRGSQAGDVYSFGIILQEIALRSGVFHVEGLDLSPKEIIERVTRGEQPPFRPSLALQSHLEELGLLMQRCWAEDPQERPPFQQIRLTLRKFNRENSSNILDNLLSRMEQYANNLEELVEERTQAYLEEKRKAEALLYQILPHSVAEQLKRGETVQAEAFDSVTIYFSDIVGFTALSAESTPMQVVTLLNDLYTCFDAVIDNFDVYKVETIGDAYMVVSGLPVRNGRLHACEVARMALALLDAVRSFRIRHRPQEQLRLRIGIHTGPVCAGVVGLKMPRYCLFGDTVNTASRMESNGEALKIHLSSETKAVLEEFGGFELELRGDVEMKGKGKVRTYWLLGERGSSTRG
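HEK293 cells stably expressing human Npr1 and cGMP GloSensor pGS-40F, loaded 2 h with 2% GloSensor reagent, given compound 30 min at room temperature. Luminescence read before and 20 min after 0.1 nM hNppA.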
Luciferase inh: blocks purified firefly luciferase enzyme activity. P08659. purified P. pyralis luciferase, luminescence, biochemical. Potency, µM (top dose mostly 115 µM), usual class: inhibitors. 76,000 compounds, 2.5% hits. AID 1347043; also: % is scaled to controls: 0 for no effect and ±100 for the full control effect; nearly all actives have a fitted effect of over 65% in size
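Purified 10nM P. pyralis luciferase with 10uM D-luciferin and 10uM ATP in 50mM Tris acetate pH 7.5, 10mM Mg acetate, 0.01% Tween-20, 0.05% BSA. qHTS titration; luminescence read by CCD imager.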
NIH3T3 tox: kills NIH 3T3 cells | Potency, µM (highest dose often 96.7 µM), inactives show at the highest dose activity change, negative = cytotoxicity, hits mostly inhibitors | NIH 3T3 viability, CellTiter-Glo ATP luminescence, 48-72 h | AID 1345082 | 94,000 compounds, 4.3% hits; also: % is scaled to controls: 0 for no effect and ±100 for the full control effect; nearly all actives have a fitted effect of over 55% in size
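Cytotoxicity is measured as loss of cellular ATP: NIH 3T3 cells (400/well) are exposed to compound for 48 or 72 hr at 37 °C, then CellTiter-Glo luminescence is imaged after 10 min at room temperature.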
GPT2 inh: inhibitors of human GPT2 alanine aminotransferase. AID 1671188. 100,000 compounds, 0.25% hits. Recombinant GPT2, coupled pyruvate oxidase/HRP Amplex Red fluorescence. Potency, µM (titrated, usually from 57.7 µM), without a hit: at the highest dose activity change, negative = inhibition, usual class: inhibitors; also: % is scaled to controls: 0 for no effect and ±100 for the full control effect; nearly all actives have a fitted effect of over 60% in size
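Recombinant GPT2 (10ng/uL) with 250uM a-KG and 2mM L-alanine, 30 min at room temperature, in HEPES pH 7.5 buffer. Pyruvate detected by pyruvate oxidase/HRP/Amplex Red fluorescence after 30 min in the dark; AOA (50uM) as positive control.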
Npr1 antag conf: hNpr1 antagonism, confirmation assay | shares compounds with NPR1 antag | HEK293 hNpr1 cGMP GloSensor luminescence, ANP-stimulated | Potency, µM (doses to about 57.6 µM), for inactives: at the top dose activity change, negative = inhibition, most hits filed as inhibitors | 1,400 compounds, 76% hits; calls by dose curve; also: nearly all actives have a fitted effect of over 70% in size
Npr2 selectivity: hNpr2 antagonism, selectivity versus Npr1; Potency, µM (series often up to 57.6 µM), for inactives: top-dose activity change, negative = inhibition, usual class: inhibitors; HEK293 hNpr2 GloSensor cGMP luminescence, CNP-stimulated; AID 1347046; shares compounds with NPR1 antag; 1,400 compounds, 67% hits; calls by dose curve; also: nearly all actives have a fitted effect of over 70% in size
FLuc counter: FLuc enzyme inhibition, Npr1 counter-screen; shares compounds with NPR1 antag; purified FLuc enzyme, luminescence, Km substrate; Potency, µM (series often up to 57.6 µM), for the others: at the top dose activity change, negative = inhibition, actives largely listed as inhibitors; 1,400 compounds, 0.7% hits; AID 1347047; also: 0% is about no effect
GloSensor ctrl: counter-screen for Npr1 antagonists: GloSensor control cell line. shares compounds with NPR1 antag. HEK293 GloSensor cGMP, SNP-stimulated, luminescence. Potency, µM (top dose mostly 57.6 µM), for the others: at the highest dose activity change, negative = inhibition, actives largely listed as inhibitors. 1,400 compounds, 69% hits. AID 1347051; calls by dose curve; also: % is scaled to controls: 0 for no effect and ±100 for the full control effect; nearly all actives have a fitted effect of over 70% in size
An asterisk follows results filed as active; i = inactive; ? = inconclusive; · = not tested or not shown; [ ] = remark or other dose. Unless noted, calls follow the shape of the dose curve; as a rule, active = well fitted curve in the direction sought with a large enough effect; inconclusive = small, poorly fitted or top-dose-only effect, or another doubt; inactive = no such curve, though single readings can be large; an effect the other way counts as inactive or inconclusive. Potency is read from the fitted curve at half-maximal effect.

SMILES | HEK293 tox | NPR1 antag | Luciferase inh | NIH3T3 tox | GPT2 inh | Npr1 antag conf | Npr2 selectivity | FLuc counter | GloSensor ctrl
CC1=NS(=O)(=O)N(C)C=C1C(=O)OCc1nc(C2CCCCC2)no1 | -25% | 13µM* | i | ? | i | 22µM* | ? | -8% | 17µM*
CNC(=O)c1cc(C)nc2onc(C3CCN(C(=O)OC)C3)c12 (centres undefined) | 4%[172 µM] | · | · | -17%[138 µM] | · | · | · | · | ·
Cn1ccnc1-c1ccc(N2CCC(C(O)Cc3ccccc3)CC2)nn1 (centres undefined) | ? | ? | ? | ? | -17% | · | · | · | ·
O=C(Cc1cccc(F)c1)N1CCC2(CC1)N=C(c1ccc(Cl)cc1)NO2 | ? | ? | i | ? | -13% | 24µM* | ? | 3% | 24µM*
COc1ccc(C2Cn3nnc(C(=O)N4CCN(C(=O)c5cc(C)ccc5C)CC4)c3CO2)cc1 (centres undefined) | ? | ? | i | ? | i | ? | -23% | -1% | -15%
CNC(=O)c1cc(-c2ccccc2C)cc2c1OCCN2Cc1cccnc1 | ? | ? | i | ? | -8%[88.5 µM] | ? | ? | 2%[86.2 µM] | -18%[86.2 µM]
CCOc1ccc(C(=O)N2CCC3(CC2)N=C(c2ccc(Cl)cc2)NO3)cc1 | ? | 8.9µM* | i | 1% | -5% | 19µM* | 17µM* | -3% | 15µM*
COc1ccc(Nc2cnc3ccc(-c4ccccc4OC)nn23)cc1OC | ? | 28µM* | i | ? | i | 25µM* | 25µM* | ? | 22µM*
Cc1cccc(-c2nc3ccc(C(=O)NCc4ccccc4Cl)cc3o2)n1 | ? | · | · | ? | -10% | · | · | · | ·
O=C(c1ccc(Cl)cc1Cl)N1CCN(c2cc(-c3ccccc3)[nH]n2)CC1 | 20µM* | 10µM* | i | 32µM* | i | 14µM* | 19µM* | 1% | 14µM*
CC1=C(C(=O)OC(C)C)C(c2ccc(C)cc2C)N2C(CC(=O)N3CCCC3)=CSC2=N1 (centres undefined) | ? | ? | i | ? | -8% | ? | ? | -8% | ?
O=C1NCCCCCCN(Cc2cccc(F)c2)[C@H]2C[C@H](C(=O)N3CCc4ccccc4C3)C[C@@H]12 | 25µM* | 16µM* | i | 40µM* | 4% | ? | ? | 0% | -13%
Cc1ccc(C2Cn3nnc(C(=O)N4CCN(C(=O)c5cccc(C)c5)CC4)c3CO2)cc1 (centres undefined) | 45µM* | 11µM* | i | ? | i | 22µM* | 22µM* | -1% | 19µM*
COc1ccc2cc(C3CN(Cc4cc5n(n4)CCNC5)CCO3)ccc2c1 (centres undefined) | ? | -21% | i | ? | i | · | · | · | ·
COc1ccc(N2CCN(C(=O)Nc3nc(C)ns3)CC2(C)C)cc1 | 10µM* | 7.9µM* | i | ? | i | 12µM* | 15µM* | 3% | 8.6µM*
COc1ccc2oc(CNC(=O)c3cc(CC(C)C)nn3C)nc2c1 | ? | 13µM* | i | -31% | i | 17µM* | 17µM* | 4% | 15µM*
C=CCn1cc2c3c(cccc31)[C@H](CC(C)C)N[C@H](C(=O)NCc1ccc(OC)cc1)C2 | -1%[172 µM] | -18%[70.6 µM] | i | -11%[174 µM] | -18%[88.5 µM] | · | · | · | ·
CCN1c2cc(C(=O)Nc3cc(OC)cc(OC)c3)ccc2C(=O)N2CCCCC21 (centres undefined) | ? | -7% | i | -22% | i | · | · | · | ·
CN(C)c1ccc(CN2CCC3(CC2)CC(=O)Nc2ccccc2O3)cc1 | -18% | · | · | 1% | -7% | · | · | · | ·
C[S+](=O)([O-])CCn1ncc2cc(OCC3CCN(c4ncc(F)cn4)CC3)ccc21 | · | · | · | · | · | 13µM* | ? | 3%[86.2 µM] | 11µM*
COCC(=O)NC1CCN(c2nccc(Nc3ccc(OC)cc3)n2)CC1 | ? | · | · | ? | i | · | · | · | ·
CO[C@H]1C(=O)N(C2CCN(C(=O)c3nccc4ccccc34)CC2)[C@H]1c1ccncc1 | ? | · | · | ? | i | · | · | · | ·
O=C(c1ccc(F)cc1)N1CCN(Cc2ccccc2-c2cccnc2)CC1 | ? | · | · | ? | 5% | · | · | · | ·
COc1ccc(OCC(=O)N2CCC(Cc3nc(-c4ccc(OC)cc4)no3)CC2)cc1 | 13µM* | 10µM* | i | 14µM* | ? | 11µM* | 14µM* | -2% | 12µM*
O=C(C1CC1)N1CC2(CCCN2Cc2cccnc2)Cc2ccccc21 (centres undefined) | -26% | · | · | -5% | i | · | · | · | ·
SMILES | HEK293 tox | NPR1 antag | Luciferase inh | NIH3T3 tox | GPT2 inh | Npr1 antag conf | Npr2 selectivity | FLuc counter | GloSensor ctrl
COc1ccc(-c2noc(CC3CCN(C(=O)c4cc(F)ccc4Cl)CC3)n2)cc1 | ? | 10µM* | i | ? | i | 12µM* | 14µM* | 0% | 11µM*
COCc1noc(-c2ccc(N(C)CC3CC(=O)N(C(C)(C)C)C3)nc2)n1 (centres undefined) | ? | 11µM* | i | ? | -4% | 24µM* | ? | -1% | 22µM*
O=C(C1CCCN1C(=O)c1ccccc1)N1CCC(c2nc3ccncc3[nH]2)C1 (centres undefined) | i | · | · | -7% | 3% | · | · | · | ·
Cc1nn2c(c1-c1ccccc1OCc1ccccc1)N(C(=O)CCc1cccnc1)CCC2 | ? | ? | i | ? | -7% | ? | ? | 4% | -2%
O=C(Cc1ccc(F)cc1)N1CCN(C(=O)c2nnn3c2COC(c2ccc(Cl)cc2)C3)CC1 (centres undefined) | ? | 13µM* | i | -25% | -1% | 24µM* | ? | -1% | 22µM*
O=C(N[C@H](c1ccccn1)C1CC(O)C1)C1(c2ccc(Cl)cc2)CCC1 (some centres undefined) | ? | ? | i | -19% | -3%[11.5 µM] | ? | 19µM* | 1% | 1%
COc1ccccc1C(=O)NC1CCN(c2ccc3nnc(C4CC4)n3n2)C1 (centres undefined) | ? | · | · | -14% | · | · | · | · | ·
